Bioassay records deposited in PubChem by several laboratories.
Rce1 inhib = blocks yeast Ras-converting enzyme; Q03530; calls only; 0.27% of 290,000 active; AID 2563; yeast membranes, quenched prenylated peptide cleavage fluorescence;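 active means fall in fluorescence gain of 50% or more versus controls, with final raw signal at or below 3038400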
UBC13 polyUb = inhibitors of human UBC13 polyubiquitin chain formation; TR-FRET; inhibition, % at 20 µM; AID 485273; 0.47% of 330,000 active; in the data active means inhibition above about 45%, passing the limit was not always enough
MEKK2 mut-MEK5 = signal of MEK5 binding to mutant human MEKK2 PB1 domain. bead flow cytometry, Alexa488-MEK5 binding to MEKK2 mutant. percent response, % at 10 µM. 0.35% of 290,000 active. AID 1530; in the data active means percent response above about 24%, passing the limit was not always enough
MEKK3 PB1 HTS = raises or lowers MEK5 binding to the human MEKK3 PB1 domain | Q99759 | bead-based flow cytometry, Alexa488-MEK5 binding to MEKK3; actives lie on both sides; 0 = blocked by unlabeled MEK5, 100 = vehicle | binding response (% of control), % at 10 µM | 1.4% of 290,000 active | AID 1529;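 active means binding response more than 3 SD above or below the average of its plate-row segment, actives on both sides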;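 further: Alexa488 bead fluorescence after subtracting the streptavidin-only scavenger bead signal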
Target sequence (Q99759 whole entry, looked up, the tested form may be a part): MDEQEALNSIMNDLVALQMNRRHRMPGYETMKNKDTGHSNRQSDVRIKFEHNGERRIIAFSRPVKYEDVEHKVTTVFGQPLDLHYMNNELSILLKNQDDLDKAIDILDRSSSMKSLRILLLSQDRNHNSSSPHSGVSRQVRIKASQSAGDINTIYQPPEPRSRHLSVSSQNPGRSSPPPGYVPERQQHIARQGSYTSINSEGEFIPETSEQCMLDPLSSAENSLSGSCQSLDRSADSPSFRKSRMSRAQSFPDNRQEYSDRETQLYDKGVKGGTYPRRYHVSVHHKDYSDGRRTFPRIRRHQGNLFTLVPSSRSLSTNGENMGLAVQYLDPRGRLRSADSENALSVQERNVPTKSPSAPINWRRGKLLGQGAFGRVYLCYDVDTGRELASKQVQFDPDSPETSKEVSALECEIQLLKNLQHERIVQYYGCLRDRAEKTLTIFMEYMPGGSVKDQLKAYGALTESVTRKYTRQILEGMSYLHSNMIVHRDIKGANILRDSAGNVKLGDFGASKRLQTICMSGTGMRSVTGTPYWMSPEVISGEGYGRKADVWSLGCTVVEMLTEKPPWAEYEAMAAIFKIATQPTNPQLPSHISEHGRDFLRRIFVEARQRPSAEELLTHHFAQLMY
MEKK2wt PB1 HTS = raises or lowers MEK5 binding to wildtype human MEKK2 PB1 domain | bead flow cytometry, Alexa488-MEK5 binding to MEKK2 WT; actives lie on both sides | 1.1% of 290,000 active | Q9Y2U5 | binding response (% of control), % at 10 µM; in the data active means binding response below about 67% or above about 130%
MEKK2wt confirm = raises or lowers MEK5 binding to wildtype human MEKK2, retest. shares compounds with MEKK3 PB1 HTS. 2.4% of 5,900 active. bead flow cytometry, Alexa488-MEK5 binding to MEKK2 WT; actives lie on both sides. binding response (% of control), % at 10 µM; in the data active means binding response below about 16% or above about 210%; inactive means in between
MEKK2mut confirm = signal of MEK5 binding to mutant human MEKK2, retest | shares compounds with MEKK3 PB1 HTS | bead flow cytometry, Alexa488-MEK5 binding to MEKK2 mutant | percent response, % at 10 µM | 2% of 5,900 active; in the data active means percent response mostly above about 71%, no sharp cut-off; inactive means mostly below about 38%;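 further: higher means compound restores mutant binding toward wildtype level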
MEKK3-MEK5 inh = MEKK3-MEK5 PB1 inhibition, single concentration confirmation. bead flow cytometry, Alexa488-MEK5 binding to MEKK3; stronger effect = lower value. shares compounds with MEKK3 PB1 HTS. 1.8% of 5,900 active. AID 1894. binding response (% of control), % at 10 µM;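 active means binding response below 72% of control, or above a set upper limit, though filed actives all read lower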
Hits are given with their value; - = inactive; . = no result given; + = active, no number; [ ] = remark or other dose. Hits are enriched below; roughly 2.5% of the tested compounds scored in any of these assays.

SMILES | Rce1 inhib | UBC13 polyUb | MEKK2 mut-MEK5 | MEKK3 PB1 HTS | MEKK2wt PB1 HTS | MEKK2wt confirm | MEKK2mut confirm | MEKK3-MEK5 inh
CN1CCN(CCCCOc2ccccc2C=O)CC1 | - | - | - | 128 | 200 | - | - | -
O=C(Nc1cccc(S(=O)(=O)N2CCCCC2)c1)Nc1ccc(Cl)cc1Cl | - | - | - | 153 | 141 | - | - | -
COc1ccc(-c2[nH]ncc2CN2CCCCCCC2)c(OC)c1 | - | - | 98.0 | - | 223.0 | 214.0 | 79.0 | -
CC(C)[C@H](NC(=O)OCc1ccccc1)C(=O)OCC(=O)c1ccccc1 | . | - | . | . | . | . | . | .
Cc1cc(=S)c2cccc(C)c2[nH]1 | - | - | - | - | - | . | . | .
CCCCN(C(=O)C(C)(C)Oc1ccc(Cl)cc1)c1c(N)n(CCC)c(=O)[nH]c1=O | . | - | . | . | . | . | . | .
Cn1nc(-c2ccc(Cl)cc2)c2cc(C(=O)NCCN3CCOCC3)sc21 | - | - | - | - | 136 | - | - | -
COCCn1c(Sc2ccccc2)nc2c1c(=O)[nH]c(=O)n2C | - | - | - | 2.0[inhibitor] | 3.0[inhibitor] | - | - | -
O=C(/C=C/c1ccccc1)Nc1cc(S(=O)(=O)N2CCOCC2)ccc1N1CCCC1 | - | - | - | 142.0 | - | - | - | -
COC(=O)C1CCN(Cc2ccc(OCCCN3CCN(c4ccc([N+](=O)[O-])cc4)CC3)cc2)CC1 | - | - | - | - | 144 | - | - | -
CCOC(=O)CCC(=O)NCc1ccc2c(c1)cc(C)n2C | - | - | - | 74[inhibitor] | - | - | - | -
Cc1cc(-c2n[nH]c(=S)n2/N=C/c2ccc(Cl)c([N+](=O)[O-])c2)n[nH]1 | - | - | - | 155 | - | - | - | -
O=C(CC(=O)N/N=C/c1ccc(F)cc1)N/N=C/c1ccc(F)cc1 | - | - | - | - | - | . | . | .
Cc1cc(NC(=O)COC(=O)C2CC(=O)N(c3ccccc3)C2)no1 (configuration not stated) | . | - | - | - | - | . | . | .
COc1ccc(C2/C=C\CN(C(=O)NC34CC5CC(CC(C5)C3)C4)CC(=O)N2Cc2ccc(F)cc2)cc1 (configuration not stated) | - | - | - | - | 147.0 | - | - | -
CCOC(=O)/C(=C/c1ccc(OC(=O)c2ccncc2)cc1)C(C)=O | - | - | - | - | - | . | . | .
COc1ccc(NC(=O)N2CCN(c3cccc(C(F)(F)F)c3)CC2)cc1 | - | - | - | 0.0[inhibitor] | 0.0[inhibitor] | - | - | -
CS(=O)(=O)Nc1ccc(C2=NN(S(=O)(=O)c3ccccc3)C(c3cccs3)C2)cc1 (configuration not stated) | - | - | . | 7.0[inhibitor] | . | - | - | -
CCN(CC)CCCN(C(=O)c1ccc(F)cc1)c1nc(-c2ccc(OC)cc2)cs1 | - | - | 24 | - | 141 | - | - | -
Cc1nn(C)cc1CN1CCCC(C(=O)c2ccc(-c3ccccc3)c(F)c2)C1 (configuration not stated) | - | - | - | - | 147.0 | - | - | -
Cc1ccc2[nH]c(=O)c(COC(=O)C3CCCCC3)cc2c1 | - | - | - | 129.0 | - | - | - | -
Cc1sc2nc(C(C)C)nc(SCC(=O)NCc3ccco3)c2c1C | - | - | - | -1.0[inhibitor] | -6.0[inhibitor] | - | - | -
N#Cc1ccsc1NC(=O)CN1CCN(c2ccccc2O)CC1 | - | - | - | 64[inhibitor] | - | - | - | -
CC(C)(C)c1ccc(S(=O)(=O)Nc2cccc(C3OCCCO3)c2)cc1 | - | - | - | - | - | . | . | .
Cc1ccccc1OCC(O)CN1CCN(CC(O)COc2ccccc2C)CC1 (configuration not stated) | - | - | - | - | - | . | . | .
SMILES | Rce1 inhib | UBC13 polyUb | MEKK2 mut-MEK5 | MEKK3 PB1 HTS | MEKK2wt PB1 HTS | MEKK2wt confirm | MEKK2mut confirm | MEKK3-MEK5 inh
c1ccc(-c2ccc(OCCCNC3CCCC3)cc2)cc1 | - | - | - | - | - | . | . | .
Cc1cc(N/N=C/c2ccccc2Cl)nc(NCc2ccccc2)n1 | - | - | - | - | 146 | - | - | -
COC(=O)CSc1nc(N)c(C#N)c(-c2ccco2)c1C#N | - | - | - | - | - | . | . | .
N#CC1=C(N)C(C#N)(C#N)C2(CCC3(CC2)OCCO3)C2CC3(CC=C12)OCCO3 (configuration not stated) | - | - | - | 13.0[inhibitor] | 19.0[inhibitor] | - | - | -
CC(C)N(CCNCC(O)COc1ccc(C(C)(C)c2ccccc2)cc1)C(C)C (configuration not stated) | - | - | - | - | 172 | - | - | -
O=C1CCC([N+](=O)[O-])C(c2ccc(Br)cc2)N1 (configuration not stated) | - | - | - | 133 | - | - | - | -
COc1ccc(C(=O)Nc2ccnn2C2CCN(C(C)CSC)CC2)cc1 (configuration not stated) | - | - | - | - | - | . | . | .
COc1ccc(CNC(=O)C2CCN(S(=O)(=O)c3c(C)noc3/C=C/N(C)C)CC2)cc1 | - | - | - | - | - | . | . | .
COCCNC(=O)Cn1c(=O)n(Cc2ccc(C(=O)NCCc3ccc(OC)c(OC)c3)cc2)c(=O)c2ccccc21 | - | - | - | 37.0[inhibitor] | 45.0[inhibitor] | - | - | -
N/C(=N\O)c1ccccc1N1CCCCC1 | - | - | - | - | - | . | . | .
CO/N=C/CC(=O)c1cnc(-c2ccc(Cl)cc2)s1 | - | - | - | - | - | . | . | .
COc1ccc(-c2cn3nc(SCC(=O)NCC4CCCO4)ccc3n2)cc1 (configuration not stated) | - | - | - | - | - | . | . | .
CCOC(=O)C1CCN(C(=O)CSc2ccc(Br)cc2)CC1 | - | - | - | - | - | . | . | .
O=C(NCC1CCCO1)C1CCC(=O)N1Cc1ccc(F)cc1 (configuration not stated) | - | - | - | -1.0[inhibitor] | -4.0[inhibitor] | - | - | -
COc1ccc(OC)c(-c2csc(NC(=O)CSc3ccc(Br)cc3)n2)c1 | - | - | - | - | - | . | . | .
Cc1ccc(O)c(NC(=O)c2onc(C)c2Cl)c1 | - | - | - | - | - | . | . | .
CCC(=O)NC(=S)Nc1ccc(OC)cc1OC | - | - | - | 134 | - | - | - | -
C/C(CC(=O)Nc1ccc(Cl)c(Cl)c1)=N\NC(=O)C(=O)N1CCCCC1 | - | - | - | - | - | . | . | .
O=C(CS(=O)(=O)c1ccccc1)NCc1ccc(Cl)cc1 | - | - | - | - | - | . | . | .
C/C(=N/NC(=O)CNc1ccc(Cl)cc1C)c1ccc(C)cc1 | - | - | - | - | - | . | . | .
Cc1oc(-c2ccccc2F)nc1CS(=O)(=O)CC(=O)NCCN1CCCC1 | - | - | - | - | - | . | . | .
CN(CC(=O)Nc1c(Cl)cccc1Cl)C(=O)c1cc2ccccc2cc1O | - | - | . | . | . | . | . | .
